Screening data as filed in PubChem BioAssay.
Hits are enriched below; roughly 4.2% of the tested compounds scored in any of these assays.
S1P4 antag: S1P4 receptor antagonists, primary screen, cell-based; inhibition, % at 4.98 µM; AID 1510, 2009; 220,000 compounds, 0.26% hits; S1P4-expressing cells, antagonist mode, reporter read-out; in the data active means inhibition above about 29%
Target sequence (O95977 whole entry, looked up): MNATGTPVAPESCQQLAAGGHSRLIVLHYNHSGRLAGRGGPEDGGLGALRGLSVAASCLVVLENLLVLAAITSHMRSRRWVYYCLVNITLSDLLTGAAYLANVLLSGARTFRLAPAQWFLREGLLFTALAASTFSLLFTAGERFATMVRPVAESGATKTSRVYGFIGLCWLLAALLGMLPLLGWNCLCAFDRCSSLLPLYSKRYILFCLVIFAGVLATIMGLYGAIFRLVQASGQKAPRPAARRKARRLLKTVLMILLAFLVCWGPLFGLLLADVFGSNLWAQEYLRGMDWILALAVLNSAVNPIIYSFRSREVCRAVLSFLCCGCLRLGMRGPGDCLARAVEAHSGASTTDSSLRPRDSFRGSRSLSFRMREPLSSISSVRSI
Hsp70 act: Hsp70 transcriptional activators, primary screen, cell-based, HeLa, Hsp70 promoter luciferase, luminescence, 10 µM. AID 1203, 2008. 200,000 compounds, 0.04% hits. activation, % at 10 µM. HeLa Hsp70 promoter luciferase reporter; scaled: vehicle 0, proteasome-inhibitor control 100%;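 active means activation above the mean across all tested compounds plus 3 SD, cutoff set per campaign, cut at about 5.5% in these data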
S1P4 agonist: S1P4 receptor agonists, primary screen, cell-based | S1P4-expressing cell line, agonist reporter assay | 220,000 compounds, 0.35% hits | activation, % at 4.98 µM; in the data active means activation above about 11%
CHOP inhibitor: inhibitors of CHOP promoter induction, primary screen, cell-based, unfolded protein response, luciferase reporter. CHO-K1 CHOP-promoter luciferase, tunicamycin-induced, 15-18 h. inhibition, % at 10 µM. 220,000 compounds, 3.8% hits. AID 2732, 2010;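 active means compounds that reduced the stress-induced luciferase reporter signal by more than about 70% of percent inhibition, limit read from the data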
CHOP inh conf: retest of CHOP induction inhibitors, confirmation, cell-based. shares compounds with CHOP inhibitor. CHO-CHOP promoter luciferase reporter, tunicamycin-induced, luminescence. inhibition, % at 10 µM. 2,100 compounds, 45% hits;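 active means mean of three repeat readings of reporter signal inhibition above a set limit, cut at about 70% in these data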
A number is an active result; - = inactive; . = not tested or not shown.

SMILES	S1P4 antag	Hsp70 act	S1P4 agonist	CHOP inhibitor	CHOP inh conf
CCOCCn1c(N2CCN(c3ccc(OC)cc3)CC2)nc2c1c(=O)[nH]c(=O)n2C	-	-	-	-	.
Cc1ccc(OCCOc2ccc(Br)cc2/C=N\NC(N)=O)cc1	-	-	-	103.3	-
O=C(Nc1cccc(Cl)c1)NC1(C(=O)NCc2cccs2)CCCCC1	-	-	-	104.0	-
COc1ccc(CCn2c(C3CCCCC3)nc3c(c(=O)c4ccccc4n3C)c2=O)cc1	-	.	-	100	-
O=C1C=CC(=O)N1c1ccc(O)cc1	-	.	-	-	.
FC(F)(F)c1cccc(Sc2nc(-c3ccccc3)nnc2C(F)(F)F)c1	-	-	-	108.5	108.7
CC(C)c1ccc2c(c1)C1(NN=C(c3ccccc3)S1)C(=O)N2 (stereo unspecified)	-	-	-	105	106
Cc1cc(C)cc(OCC(=O)NN2C(=O)c3ccccc3C2=O)c1	-	-	-	-	.
O=[N+]([O-])c1cccnc1NCCc1ccccc1	-	-	-	-	.
Brc1ccc(CSc2nnc(Cc3c[nH]c4ccccc34)o2)cc1	-	-	-	103.5	-
Fc1ccc(C2=CC(c3ccc(Br)o3)n3ncnc3N2)cc1 (stereo unspecified)	-	-	-	-	.
Cc1ccc(OCC(=O)N2CCN(c3nnc(-c4ccc(C)cc4)c4ccccc34)CC2)cc1	-	-	-	97	75
CCN1CCN(C(=O)CCCCCn2c(=O)[nH]c3cc(C(=O)OC)ccc3c2=O)CC1	-	-	-	-	.
CCOC(=O)C1=C(c2ccccc2)OC(N)=C(C#N)C1C1CCCCC1 (stereo unspecified)	-	-	-	109.1	-
CC(C)=CCc1c(O)ccc(C(=O)Cc2ccccc2)c1O	-	-	-	106	-
Cn1cnc([N+](=O)[O-])c1S(=O)(=O)c1ccc(Cl)cc1	-	-	-	109.5	115.5
Cc1n[nH]c(C)c1CCc1nc2c3ccccc3nc(SCC(N)=O)n2n1	-	-	-	-	.
c1ccc(C(c2c[nH]c3ccccc23)c2c[nH]c3ccccc23)nc1	-	-	-	-	.
O=C(NCc1ccco1)C1CC(c2ccccc2O)=NO1 (stereo unspecified)	-	-	-	-	.
Cc1ccc(C(=O)N/C(=C\c2ccc(Br)cc2)c2nc(=S)[nH][nH]2)cc1	-	-	-	107.8	121.6
Cc1ccc(CCNC(=O)c2cc(-c3ccncc3)nc3ccccc23)cc1	-	.	-	-	.
c1ccc(Nc2ccc3c4c(cccc24)CC3)cc1	-	-	-	100	-
COc1ccc(-c2cc(C(F)(F)F)nc(S(C)(=O)=O)n2)cc1	-	-	-	106	-
O=C(Oc1nsnc1N1CCOCC1)N1CCCCC1	-	-	-	.	.
CCCCCCCCCCCCCCCC[n+]1ccc(/C=N/O)cc1	-	-	-	103.0	124.8
SMILES	S1P4 antag	Hsp70 act	S1P4 agonist	CHOP inhibitor	CHOP inh conf
O=S(=O)(NC1CC1)c1ccc(S(=O)(=O)N2CCCC3(CCCCC3)C2)cc1	-	-	-	97	98
CCOC(=O)C1=C(N)c2ccccc2CC1C(C)C (stereo unspecified)	-	-	-	99.6	-
CCn1c2c(c(=N)c3c1CCC3)CCCC2	-	.	-	-	.
O=C(N/N=C/c1ccc([N+](=O)[O-])s1)c1ccncc1	-	-	-	-	.
NC(=O)CSc1nnc(-c2ccco2)n1N	-	-	-	-	.
O=[N+]([O-])c1cccc(/C=N\N=C2c3ccccc3-c3ccccc32)c1O	-	-	-	-	.
Cc1ccc(Nc2nc(Cl)c(C=O)s2)cc1Cl	-	-	-	96	-
Oc1ccc(Br)cc1/C=N/Nc1nc(N2CCCCC2)nc(N2CCOCC2)n1	-	-	-	-	.
CCOC(=O)C1=C(C)Nc2nnnn2C1c1ccccc1Cl (stereo unspecified)	-	-	-	-	.
COC(=O)C1=C(C)NC(=O)/C1=C\c1ccc2c(c1)OCO2	-	-	-	-	.
O=C(c1cc(-c2ccccc2O)on1)N1CCc2ccccc2C1	-	-	-	106	-
COc1ccc(NS(=O)(=O)c2ccc(O)c(NC(=O)c3cc4c(C)nn(-c5ccc(F)cc5)c4s3)c2)cc1	-	-	-	108.2	114.8
COc1cc(OC)c(OC)cc1/C=N/Nc1ncnc2c1[nH]c1ccccc12	-	-	-	104	72
Cc1ccc(NC2=C/C(=N\S(=O)(=O)c3cccs3)c3ccccc3C2=O)c(C)c1	-	-	-	.	119
COc1nccnc1NS(=O)(=O)c1ccc(NC(=S)NC(=O)c2cccnc2)cc1	-	.	-	-	.
Cc1ccc(CNS(=O)(=O)c2ccc3c(c2)CCN3C(=O)CCCC(=O)O)cc1	-	-	-	-	.
C/C(N)=C(/C#N)C(=O)COC(=O)CC1CCCC1	-	-	-	.	.
O=C(Cc1ccc(Cl)cc1)NC(=S)Nc1ccccc1N1CCOCC1	-	-	-	-	.
O=C(CCl)N(c1ccccc1)C1CCCCC1	-	-	-	107	-
Nn1c(SCC(=O)N2CCCCCC2)nnc1-c1ccncc1	-	-	-	-	.
O=S(=O)(N/N=C/c1ccc(Cl)cc1)c1ccc(Cc2ncc(C(F)(F)F)cc2Cl)s1	-	-	-	100	91
O=C1C2=C(NC(=S)NC2c2ccc(Cl)cc2)NC(c2ccc(Cl)cc2)N1c1ccc(Cl)cc1 (stereo unspecified)	-	-	-	98	-
COc1ccc(C(=O)/C=C/C(=O)N(CC(=O)NC2CCCCC2)Cc2ccc(F)cc2)c(O)c1	-	-	-	108	140
Cc1c(C(=O)OC/C(O)=C(\C#N)c2nc3ccccc3[nH]2)oc2ccc(Br)cc12	-	.	-	102.9	-
Cc1ccc(-c2nn3c(C)nnc3s2)cc1NC(=O)CSc1ccc(Cl)cc1	-	-	-	-	.
SMILES	S1P4 antag	Hsp70 act	S1P4 agonist	CHOP inhibitor	CHOP inh conf
C/C(Cn1nc([N+](=O)[O-])cc1C)=N\NC(=O)COc1ccccc1[N+](=O)[O-]	-	-	-	-	.
CC1CCN(S(=O)(=O)c2ccc(C(=O)N3CCN(c4ccccc4F)CC3)cc2)CC1	-	-	-	-	.
CC(C)(C)NC(=O)NC(=O)COC(=O)COc1ccc(Cl)cc1Cl	-	-	-	-	.
S=C(NCc1ccccc1)NC1CCCCC1	-	-	-	-	.
COC(=O)c1ccc2c(c1)C(C)(C)C(/C=C/c1ccc(OC)c(OC)c1OC)=[N+]2C	-	-	-	.	141
COC(=O)CCCC1=CC2=C(c3ccccc3)C(=O)C(C)(OC(=O)C3CCCC3)C(=O)C2=CN1C1CCCCC1 (stereo unspecified)	.	.	.	-	.
CCC(=O)NC(=S)Nc1cccc(C(C)=O)c1	-	-	-	-	.
CCOC(=O)c1sc(=NC(=O)C2CC2)n(C)c1C	-	-	-	-	.
